Shown are actives, neighbours in structure and some others; about 21% of the full set was active somewhere.
DT40 TDP1 CPT: qHTS for Inhibitors of human tyrosyl-DNA phosphodiesterase 1 (TDP1): qHTS in cells in presence of CPT. chicken DT40 Tdp1-/-;hTDP1 cells + 20 nM CPT, ATP luminescence, 48 h. actives 12% (n = 420,000). Potency, µM (titrated, usually from 46.2 µM), for the others: top-dose activity change, negative = growth inhibition, hits mostly inhibitors; note: potency is the fitted concentration of half-maximal effect; nearly all actives have a fitted effect of over 55% in size
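Chicken DT40 Tdp1-/- cells complemented with human TDP1, 400 cells/well, exposed to compounds plus 20 nM camptothecin for at least 48 h at 37 C; viability read as ATP content by CellTiter-Glo luminescence.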
Gal4-VP16 FLuc: VP16 counterscreen qHTS for inhibitors of ROR gamma transcriptional activity; Drosophila S2 Gal4-VP16 UAS-luciferase, luminescence, 20 h; Potency, µM (doses to about 53.6 µM), without a hit: at the highest dose activity, negative = inhibition, most hits filed as inhibitors; actives 3.5% (n = 310,000); AID 2546, 2010;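 note: Gal4-VP16 expression switched on by copper sulfate through the metallothionein promoter; potency is the fitted concentration of half-maximal effect; nearly all actives have a fitted effect of over 50% in size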
ELG1 DNA repair: qHTS screen for small molecules that inhibit ELG1-dependent DNA repair in human embryonic kidney (HEK293T) cells expressing luciferase-tagged ELG1. HEK293T ELG1-luciferase reporter, luminescence, 16 h; DNA damage induced by 5-fluorouridine. Potency, µM (series often up to 46.1 µM), for inactives: at the top dose activity change, negative = inhibition, most hits filed as inhibitors. actives 2.3% (n = 330,000). AID 504467, 2011; note: potency is the fitted concentration of half-maximal effect; nearly all actives have a fitted effect of over 55% in size
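Quantitative HTS, concentration-response format. 2,000 cells/well co-treated with 5-fluorouridine and compound, 16 hr in 5% CO2 at 37 °C; ONE-Glo luminescence read after 30 min.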
DT40 TDP1 no CPT: qHTS for Inhibitors of human tyrosyl-DNA phosphodiesterase 1 (TDP1): qHTS in cells in absence of CPT; DT40 Tdp1-/- hTDP1 cells, no CPT, ATP luminescence, 48 h; Potency, µM (highest dose often 46.2 µM), for inactives: at the highest dose activity change, negative = growth inhibition, most hits filed as inhibitors; actives 15% (n = 420,000); note: potency is the fitted concentration of half-maximal effect; nearly all actives have a fitted effect of over 55% in size
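Compound effects on proliferation are scored in DT40 Tdp1-/-;hTDP1 cells in the absence of CPT. ATP levels (CellTiter-Glo luminescence) are recorded after a ≥48 hr, 37 °C incubation.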
RORgamma inh: qHTS for inhibitors of ROR gamma transcriptional activity; Drosophila S2 Gal4-RORgamma UAS-luciferase reporter, 20 h; actives 5.4% (n = 310,000); AID 2551, 2010; Potency, µM (titrated, usually from 53.6 µM), for inactives: top-dose activity change, negative = inhibition, most hits filed as inhibitors; note: potency is the fitted concentration of half-maximal effect; nearly all actives have a fitted effect of over 60% in size
Target sequence (P51450 whole entry, looked up, the tested form may be a part): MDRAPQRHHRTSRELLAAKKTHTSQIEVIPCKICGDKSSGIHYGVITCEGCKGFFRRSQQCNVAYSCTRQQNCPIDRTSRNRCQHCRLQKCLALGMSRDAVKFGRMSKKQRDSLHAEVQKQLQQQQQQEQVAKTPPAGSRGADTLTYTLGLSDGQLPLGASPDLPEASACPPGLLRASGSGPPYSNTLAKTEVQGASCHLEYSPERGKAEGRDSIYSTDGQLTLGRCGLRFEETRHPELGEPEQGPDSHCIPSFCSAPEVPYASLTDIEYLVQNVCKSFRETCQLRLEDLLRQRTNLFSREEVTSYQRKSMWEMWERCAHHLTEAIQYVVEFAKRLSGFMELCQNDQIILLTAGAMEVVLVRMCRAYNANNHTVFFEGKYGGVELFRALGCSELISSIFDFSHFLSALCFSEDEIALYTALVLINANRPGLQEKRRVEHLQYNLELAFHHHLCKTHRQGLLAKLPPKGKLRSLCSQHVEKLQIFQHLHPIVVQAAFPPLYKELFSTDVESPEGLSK
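Using a luciferase readout, inhibitors were identified by reduced reporter activity in Drosophila cells coexpressing a copper-inducible Gal4–ROR gamma fusion and UAS-driven Photinus luciferase, incubated 20 hr after 700 uM copper sulfate.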
IL1B secr inh: qHTS for Inhibitors of Inflammasome Signaling: IL-1-beta AlphaLISA Primary Screen; activity change, % at 57.5 µM; THP-1 LPS/ATP IL-1B secretion, AlphaLISA, 16 h; active compounds read low; actives 4.7% (n = 360,000); AID 743279, 2014; in the data active = activity change below about -50%; inconclusive = mostly about -30% to -49%
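Secreted IL-1B measured by AlphaLISA bead assay after 16 h compound exposure of THP-1 cells; compounds (final up to 57.5 uM) added 1 h before LPS (250 ng/mL) and ATP (1.25 mM) stimulation; lower signal means less secretion.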
* = called active by the depositor; u = inconclusive; x = no result given; [ ] = dose if it differs, or a comment. Unless noted, calls come from the whole dose curve; as a rule, active = well fitted curve in the direction sought with a large enough effect; inconclusive = small, poorly fitted or top-dose-only effect, or another doubt; inactive = no such curve, though single readings can be large; an effect the other way counts as inactive or inconclusive. % is set by controls: 0 for no effect and ±100 for the full control effect.

SMILES	DT40 TDP1 CPT	Gal4-VP16 FLuc	ELG1 DNA repair	DT40 TDP1 no CPT	RORgamma inh	IL1B secr inh
Cc1ccc(S(=O)(=O)n2cc(-c3ccccc3)c3ccccc32)cc1	3.7µM*	x	u	2.3µM*	x	69
Cc1cc(C)c(S(=O)(=O)n2cnc(C)c2)c(C)c1	-2%	x	x	-3%	x	x
Cc1cc(C)c2nc(N3CCCC(C(=O)NCc4cccc(Br)c4)C3)sc2c1 (configuration not stated)	u	x	x	-25%	x	x
Cc1cc(-n2c(C)cc(C(=O)CN3C(=O)NC4(CCCCCC4)C3=O)c2C)no1	-25%	1%	-10%	u	u	-15
CCCCn1c(=O)c2oc3ccccc3c2n(CC(=O)Nc2cc(C)ccc2C)c1=O	12µM*	x	x	12µM*	x	x
Cc1noc(-c2ccc(-c3noc(-c4cccc(F)c4)n3)cc2)n1	-13%	x	x	4%	x	x
Cc1cc(C)n(-c2nc(-n3nc(C)cc3C)c3c4c(sc3n2)COC(C)(C)C4)n1	x	13µM*	13%	x	3.5µM*	x
COc1ccc(C2C(=O)N(C3CCCCC3)CC(=O)N2CCC2=CCCCC2)cc1 (configuration not stated)	u	x	x	16µM*	x	x
COc1ccc(/C=C2\CCCC3C2=NN(C(=O)CSc2ncn[nH]2)C3c2ccc(OC)cc2)cc1 (configuration not stated)	18µM*	-4%	u	23µM*	40%	-85*
Cc1c2c(c(O)c3c(O)cccc13)C(=O)O[C@H]2C1C(N(C)C)C(O)=C(C(N)=O)C(=O)[C@H]1O (some centres not stated)	x	-9%	x	x	8%	x
COc1ccccc1CNC(=O)Cn1c(=O)nc(-c2ccccc2F)c2cc(Cl)ccc21	u	x	x	6.5µM*	x	x
COc1ccc(C(CC(=O)Nc2ccc(C(C)=O)cc2)N2Cc3ccccc3C2=O)cc1 (configuration not stated)	-9%	x	x	-4%	x	x
CC(C)Oc1ccc(C(=O)/C=C2/C(=O)Nc3ccccc32)cc1	u	u	-23%	12µM*	10µM*	-100*
COC(=O)C1(C(=O)OC)CCCCN(S(=O)(=O)c2ccc(C)cc2)CCC1	u	x	x	21µM*	x	3
O=C(NNc1ccc([N+](=O)[O-])cc1[N+](=O)[O-])c1ccco1	15µM*	u	u	21µM*	u	-62*
Cc1ccc(NC(=O)c2nc(S(=O)(=O)Cc3ccc(F)cc3)ncc2Cl)cc1C	3.7µM*	x	x	2.3µM*	x	x
CCNc1ncc2nc(-c3ccc(OC)cc3)c(=O)n(CCOC)c2n1	4%	-6%	x	6%	-11%	x
COc1cc(/C=c2\s/c(=C(/C#N)C(=O)N3CCCC3)n(-c3ccccc3)c2=O)ccc1O	u	-1%	u	9.2µM*	2%	5
CC(=O)Nc1ccc(N/C=C/C(=O)c2ccc(C)cc2)cc1	3%	-19%	u	11%	-11%	-16
O=C(CSc1ncc(S(=O)(=O)c2ccc(Br)cc2)c(=O)[nH]1)NCc1ccccc1Cl	1%	x	x	7%	x	x
CCCOc1ccc(C2C(=O)N(C3CCCCCC3)CC(=O)N2CCC2=CCCCC2)cc1OC (configuration not stated)	-12%	x	x	-20%	x	x
CCOc1ccc(C(C)=O)cc1COC(=O)c1cc([N+](=O)[O-])ccc1N1CCOCC1	23µM*	x	u	u	x	14
